In ChEMBL document CHEMBL2218924, “A broad activity screen in support of a chemogenomic map for kinase signalling research and drug discovery” (Biochem J, 2013):

These compounds were tested against Receptor-type tyrosine-protein kinase FLT3 (Homo sapiens) (UniProt P36888). Details: at 10 µM.
Receptor-type tyrosine-protein kinase FLT3 (Homo sapiens), sequence (P36888 whole entry): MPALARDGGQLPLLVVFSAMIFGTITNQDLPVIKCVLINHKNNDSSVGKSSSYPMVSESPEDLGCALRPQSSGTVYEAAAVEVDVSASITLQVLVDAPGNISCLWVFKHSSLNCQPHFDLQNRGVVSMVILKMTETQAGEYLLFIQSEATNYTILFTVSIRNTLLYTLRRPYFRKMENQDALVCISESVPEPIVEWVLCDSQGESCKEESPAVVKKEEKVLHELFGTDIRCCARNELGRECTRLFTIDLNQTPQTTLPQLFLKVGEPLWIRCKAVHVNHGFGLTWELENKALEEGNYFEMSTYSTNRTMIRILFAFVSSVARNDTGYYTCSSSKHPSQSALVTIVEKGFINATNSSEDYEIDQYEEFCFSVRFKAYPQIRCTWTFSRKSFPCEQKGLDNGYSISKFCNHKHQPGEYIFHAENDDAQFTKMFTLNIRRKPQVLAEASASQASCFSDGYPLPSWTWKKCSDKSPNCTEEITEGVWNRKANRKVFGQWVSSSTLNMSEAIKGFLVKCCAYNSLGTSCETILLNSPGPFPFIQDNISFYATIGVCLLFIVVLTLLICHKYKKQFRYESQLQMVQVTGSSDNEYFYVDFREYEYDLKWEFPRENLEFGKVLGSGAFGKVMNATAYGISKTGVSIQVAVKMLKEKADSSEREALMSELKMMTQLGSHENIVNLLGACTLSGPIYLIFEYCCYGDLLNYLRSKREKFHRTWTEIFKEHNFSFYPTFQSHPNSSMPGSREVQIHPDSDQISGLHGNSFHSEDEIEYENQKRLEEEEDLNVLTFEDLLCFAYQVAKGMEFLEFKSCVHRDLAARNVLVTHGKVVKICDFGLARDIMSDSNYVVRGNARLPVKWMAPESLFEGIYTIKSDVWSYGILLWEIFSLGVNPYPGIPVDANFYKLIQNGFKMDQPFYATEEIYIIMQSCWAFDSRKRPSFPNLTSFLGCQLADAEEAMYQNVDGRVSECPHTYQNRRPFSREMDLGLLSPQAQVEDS
Compound `CC(=O)O/N=C1\C(=C2\C(=O)Nc3cc(Br)ccc32)Nc2ccccc21` has a residual activity of 0%. For `Oc1n[nH]c2nnc(-c3c(-c4ccccc4)nn4ccccc34)cc12`, the residual activity was 63%. `Cn1cnc2cc3c(Nc4cccc(Br)c4)ncnc3cc21` showed a residual activity of 58%. For `O=C(O)c1ccc2c3c1cccc3c(=O)n1c3ccccc3nc21`, the residual activity was 22%. Work on `Nc1nc(Nc2ccc(S(N)(=O)=O)cc2)nn1C(=S)Nc1c(F)cccc1F` yielded a residual activity of 1%. With `CCC(=O)Nc1ccc2ncnc(Nc3cccc(Br)c3)c2c1` the residual activity was 107%. `CO[C@H]1C[C@@H]2CC[C@@H](C)[C@@](O)(O2)C(=O)C(=O)N2CCCC[C@H]2C(=O)O[C@H]([C@H](C)C[C@@H]2CC[C@@H](O)[C@H](OC)C2)CC(=O)[C@H](C)/C=C(\C)[C@@H](O)[C@@H](OC)C(=O)[C@H](C)C[C@H](C)/C=C/C=C/C=C/1C` gave a residual activity of 96%. `O=C1NC(=O)/C(=C/c2ccc3c(c2)OC(F)(F)O3)S1` gave a residual activity of 83%. `O=C1Nc2ccccc2/C1=C1/Nc2ccccc2/C1=N\OCCC(O)CO` (stereo not given) gave a residual activity of 0%. `O=c1c2ccccc2[nH]c(=S)n1CCN1CCC(=C(c2ccc(F)cc2)c2ccc(F)cc2)CC1` was tested, and the residual activity was 57%. For `CC(C)n1cnc2c(NCc3ccccc3)nc(NCCCO)nc21`, the residual activity was 78%. `Cc1nc2cc3nc(-c4cccs4)cnc3cc2n1C` showed a residual activity of 1%. With `COc1cc2ncnc(Nc3ccc(O)c(Br)c3)c2cc1OC` the residual activity was 2%. `CCOc1cc2ncnc(Nc3cccc(Br)c3)c2cc1OCC` was tested, and the residual activity was 40%. With `Cn1cc(/C=C2\C(=O)Nc3ccc(S(N)(=O)=O)cc32)c2ccccc21` the residual activity was -1%. `COc1ccc(CNc2nc(N(CCO)CCO)nc3c2ncn3C(C)C)cc1` was tested, and the residual activity was 74%. With `O=c1cc(-c2cccc3c2Sc2ccccc2S3)oc(N2CCOCC2)c1` the residual activity was 83%. With `O=C(Nc1cccc(Nc2nccc(Nc3cccc(C(F)(F)F)c3)n2)c1)C1CC1` the residual activity was 3%. `CCN(CC)CCCCN1c2ccccc2Oc2ccc(Cl)cc21` was tested, and the residual activity was 74%. For `Nc1cccc(-c2cc3c(Oc4cccc(O)c4)ncnc3[nH]2)c1`, the residual activity was 1%. `COc1ccc(OC)c2c(=S)c3ccccc3[nH]c12` was tested, and the residual activity was 73%. For `COc1cccc(-c2cc(=O)c3ccccc3o2)c1N`, the residual activity was 85%. `CNc1cc2c(Nc3cccc(Br)c3)ncnc2cn1` was tested, and the residual activity was 107%. `CC(C)n1cnc2/c(=N/c3cccc(Cl)c3)nc(NCCO)[nH]c21` was tested, and the residual activity was 1%. `CN(C)c1ccc(/C=C2\C(=O)Nc3ccccc32)cc1` showed a residual activity of 1%. In the case of `N#C/C(=C(\N)Sc1ccc(N)cc1)c1ccccc1C(F)(F)F`, the residual activity is reported as 59%. In the case of `O=C1Nc2cc(Br)ccc2/C1=C1/Nc2ccccc2/C1=N\O`, the residual activity is reported as 1%. With `Ic1cccc(CSc2nnc(-c3ccncc3)o2)c1` the residual activity was 19%. `O=C1NC(=O)c2cc(Nc3ccc(F)cc3)c(Nc3ccc(F)cc3)cc21` gave a residual activity of 73%. In the case of `O=C1c2ccccc2-[n+]2ccc3c([nH]c4ccccc43)c21`, the residual activity is reported as 52%. In the case of `COc1ccc(S(=O)(=O)N(CCO)c2ccccc2CN(C)C/C=C/c2ccc(Cl)cc2)cc1`, the residual activity is reported as 62%. `O=C1NC(=O)/C(=C\c2ccc3nccnc3c2)S1` was tested, and the residual activity was 76%. With `Oc1ccc(Nc2nc(-c3ccc(Cl)cc3)cs2)cc1` the residual activity was 56%. For `O=C1NC(=O)c2c1c1c3ccccc3[nH]c1c1[nH]c3cc(Br)ccc3c21`, the residual activity was 27%. Work on `Oc1c2ccccc2c2c3c(cccc13)N=N2` yielded a residual activity of 1%.
